Sampled rows, rich in hits. Any-hit rate of the full collection: about 4.1%.
hcDAF-12 act = H. contortus DAF-12 nuclear receptor activators, primary screen, cell-based, luminescence, HEK293, lit1-tk-luc reporter; HEK293 hcDAF-12 lit1-tk-luc reporter; 0% DMSO, 100% Δ7-dafachronic acid; actives 1.4% (n = 370,000); activation, % at 6.8 µM; AID 652067, 2013;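 active = activation above the mean of all tested compounds plus 3 SD, cut at about 5.5% in these data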;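 also: 100% = response to 3 µM Δ7-dafachronic acid high control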
DAX1 inh-1 = DAX1 (NR0B1) inhibitors on StAR promoter, primary screen, cell-based, luminescence, SF-1 (NR5A1), full-length DAX-1. HEK293T StAR-luciferase reporter, SF-1/DAX-1 repression relief. inhibition, % at 6.8 µM. actives 1.1% (n = 370,000);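 active = inhibition above the mean over all tested compounds plus 3 SD, cut at about 3.6% in these data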;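 also: 0% = DAX-1 cells with DMSO and 100% = cells lacking DAX-1 with DMSO; higher inhibition means more luminescence from relief of DAX-1 repression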
ssDAF12 agonist = S. stercoralis DAF-12 nuclear receptor activators, primary screen, cell-based, luminescence, HEK293, GRIP1 co-expression, lit1-tk-luc; Nuclear hormone receptor DAF-12 (Strongyloides stercoralis); HEK293 ssDAF-12/GRIP1 lit1-tk-luc reporter; % of 3 µM dafachronic acid response; activation, % at 6.8 µM; actives 1% (n = 370,000); AID 652126, 2013;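 active = activation above the mean over all tested compounds plus 3 SD, cut at about 0.9% in these data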;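 also: 0% = DMSO-only wells and 100% = 3 µM delta7-dafachronic acid wells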
DAX1 inh-2 = DAX1 (NR0B1) inhibitors, primary screen, cell-based, HEK293, Gal4-DAX1, luciferase luminescence | Nuclear receptor subfamily 0 group B member 1 (Homo sapiens), P51843 | HEK293 Gal4-DAX1 luciferase reporter | inhibition, % at 6.75 µM | actives 0.99% (n = 340,000) | AID 504766, 2011;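 active = inhibition above the mean over all tested compounds plus 3 SD, cut at about 4.2% in these data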;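 also: 0% = DAX1-transfected cells with DMSO and 100% = empty-vector control cells with DMSO; inhibition shows as a rise in luminescence from relieved DAX1 repression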
Target sequence (P51843 207-470 limits assumed): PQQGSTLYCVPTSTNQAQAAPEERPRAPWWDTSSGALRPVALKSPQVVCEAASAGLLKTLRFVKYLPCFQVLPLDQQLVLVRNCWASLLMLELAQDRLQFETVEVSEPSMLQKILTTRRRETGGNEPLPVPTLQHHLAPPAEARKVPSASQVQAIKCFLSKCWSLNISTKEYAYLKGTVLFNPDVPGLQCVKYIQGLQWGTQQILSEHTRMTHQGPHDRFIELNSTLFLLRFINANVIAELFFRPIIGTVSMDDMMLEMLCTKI
hgDAF-12 ag = H. glycines DAF-12 receptor agonists, primary screen, cell-based, luminescence, HEK293, GAL4 fusion, UAS-luciferase. activation, % at 6.8 µM. actives 1.8% (n = 370,000). AID 687014, 2013. HEK293 GAL4-hgDAF12 UAS-luciferase reporter, agonist luminescence; normalized to butyrate control. Nuclear hormone receptor DAF-12 (Heterodera glycines), GAL4 fusion;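 active = activation above a cutoff set at the mean of all screened compounds plus 3 SD, cut at about 10% in these data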;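 also: 0% = DMSO wells and 100% = sodium butyrate wells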
LXR ag = LXR agonists, Gal4 luciferase reporter, confirmation, counter-screen for hcDAF-12 agonist project, cell-based, luminescence, HEK293, H. contortus campaign. activation, % at 6.8 µM. 3,400 tested, under 10 active. HEK293 Gal4-LXR tk-luc reporter, 24 h; normalized: DMSO 0%, positive control 100%. shares compounds with hcDAF-12 act;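 active = mean percent activation of the reporter above a cutoff set as the average over tested compounds plus their standard deviation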
hcDAF12 conf = H. contortus DAF-12 receptor agonists, confirmation, cell-based, luminescence, HEK293, lit1-tk-luc, triplicate | shares compounds with hcDAF-12 act | HEK293 hcDAF-12 lit1-tk-luc reporter; % of Δ7-dafachronic acid response | activation, % at 6.8 µM | actives 61% (n = 3,400);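 active = mean activation across triplicate tests above the threshold derived from the earlier primary screen, cut at about 5.5% in these data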;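 also: 0% = DMSO only wells and 100% = 3 µM Δ7-dafachronic acid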
The depositor's hits bear a star; . = not tested or not shown.

SMILES	hcDAF-12 act	DAX1 inh-1	ssDAF12 agonist	DAX1 inh-2	hgDAF-12 ag	LXR ag	hcDAF12 conf
CCCN(Cc1cc(=O)[nH]c2ccccc12)C(=O)CC	1	0	0	1	-2	.	.
Cn1cccc1C(=O)C(=O)Nc1cccc(Cl)c1Cl	6.6*	1	0	1	6	1	12*
COc1cc(Nc2cc(C)nc3ncnn23)cc(OC)c1	-1	1	-1	0	-5	.	.
O=C(CCSc1nc2ccccc2o1)N1CCOCC1	7.1*	0	0	1	1	0	3
O=C(/C=C/Nc1ccc(F)cc1)c1ccco1	4	3	-1	3	7	.	.
CC(=O)c1ccc(OCc2cc(C(=O)N(C)C3CCOC3)no2)cc1 (stereo not drawn)	7.1*	4.0*	1	3	11*	1	6.8*
Cc1ccccc1N1CCN(S(=O)(=O)c2ccc3c(c2)oc(=O)n3C)CC1	-3	-1	-2	.	-2	.	.
CC(=O)c1cccc2c(O)c(C3=Nc4ccccc4C3=O)[nH]c12	6.6*	1	1.2*	0	5	1	7.1*
Cc1ccc(Nc2nc(CSc3nnc(-c4ccccc4C)n3C)cs2)cc1	6.8*	1	-1	0	3	0	1
COc1ccccc1C(=O)NC(=O)Nc1cccc(Cl)c1	13*	2	1	4	14*	2	18*
C#CCOCCOCCOCCNc1nc(N2CCN(C(=O)[C@H](CCCCN)n3cc([C@@H](N)C(C)CC)nn3)CC2)nc(N2CCN(C(=O)[C@H](CCCCN)n3cc([C@@H](N)C(C)CC)nn3)CC2)n1 (stereo partly drawn)	0	.	-1	.	7	.	.
O=C(CSC1=NS(=O)(=O)c2cc(Cl)ccc2N1)NCc1ccccc1	7.0*	-1	-1	-1	1	0	-1
O=C(Nc1ccccc1Cl)c1ccc(-c2ccccn2)s1	8.7*	2	0	5.0*	11*	1	3
O=C(Nc1ccc(Cl)cn1)c1ccc2ccccc2n1	7.8*	0	1.4*	2	7	1	17*
CN(C)CCNC(=O)c1cccc2nc3cccc(F)c3nc12	18*	-4	1.5*	1	-1	1	14*
CN=c1scc(C)n1/N=C/c1ccc(O)cc1O	7.6*	3.6*	1	-2	6	2	6.6*
Cc1cc(C)cc(NC(=O)C(=O)NCCCN2CCOCC2)c1	-1	0	-1	0	-2	.	.
COCCNC(=S)NNc1ccccc1[N+](=O)[O-]	8.7*	-1	0	0	2	0	5
O=C1CCC(=O)N1c1ccc(S(=O)(=O)Nc2ccc(Br)cc2)cc1	-1	0	-1	-1	-2	.	.
CNCc1ccccc1OCC(=O)Nc1ccccc1	7.0*	0	1	1	9	0	5
CN(Cc1ccccc1)C(=O)OCc1cn(Cc2cccc(F)c2F)nn1	0	0	-1	.	0	.	.
O=C(C1CCN(Cc2ccc(OCc3ccccc3)cc2)CC1)N1CCCC1	0	-1	-1	-1	2	.	.
COc1ccc(-c2oc(=O)c3cc(OC)c(OC)cc3c2-c2ccc3c(c2)OCO3)cc1	-1	0	-1	1	2	.	.
Oc1[nH]c2ccccc2c1C1=NCCCC1	-1	0	-1	1	-1	.	.
O=C(Nc1cccc(F)c1)Nc1ccccn1	8.7*	1	-1	3	8	1	1
SMILES	hcDAF-12 act	DAX1 inh-1	ssDAF12 agonist	DAX1 inh-2	hgDAF-12 ag	LXR ag	hcDAF12 conf
O=C(Nc1c(-c2ccc(C(F)(F)F)cc2)nc2ncccn12)C1CC1	-1	1	-1	.	3	.	.
CC(NC(=O)c1ccccc1F)C(=O)O (stereo not drawn)	-1	-1	-1	0	1	.	.
O=c1/c(=C/c2cccc3ccccc23)sc2ncnn12	1	0	-1	1	-2	.	.
Cc1cc2nc(-c3ccc(Cl)cc3)c(Cc3ccsc3)n2c(C)c1Br	6.8*	-1	0.9*	.	2	0	3
CCOC(=O)c1sc(=NC(=O)c2ccc(Cl)s2)n(C)c1C	6.7*	2	0	3	8	2	15*
Cn1c(CNc2ccccc2O)nc2ccccc21	8.4*	0	3.0*	0	4	0	9.0*
CC(C)(C)N(Cc1cn(Cc2ccccc2)nn1)S(=O)(=O)c1ccc(N2CCCCC2)cc1Br	-3	-2	-1	.	0	.	.
Cc1c(C(=O)N/N=C/c2ccoc2)cccc1[N+](=O)[O-]	0	0	-1	1	1	.	.
CC(c1cc(F)ccc1O)c1c[nH]c2ccccc12 (stereo not drawn)	6.7*	0	0	.	2	0	6
Cc1cc(NC(=O)C2Oc3ccccc3OC2C)no1 (stereo not drawn)	7.0*	0	0	-1	2	0	2
COCCCN1C(=O)[C@H](CC(=O)NCCCCc2ccccc2)[C@]2(C(=O)OC)CCCCC=C12	-2	0	-1	.	0	.	.
CC(=O)N[C@H](Cc1c[nH]c2ccccc12)C(=O)O	8.2*	0	0	-1	1	0	0
O=C(COc1ccc(S(=O)(=O)N2CCCC2)cc1)NCc1ccco1	.	.	.	2	.	.	.
O=C(N/N=C/c1ccc(Cl)cc1Cl)c1n[nH]c2c1CCCC2	0	1	-1	0	2	.	.
O=C1CCCC(O)=C1N=Nc1ccc(C(=O)O)cc1	0	1	-2	1	0	.	.

Bioassay records as filed in PubChem.
